Experimental data as given in ChEMBL document CHEMBL4513216, “Probing the Open Global Health Chemical Diversity Library for Multistage-Active Starting Points for Next-Generation Antimalarials” (ACS Infect Dis, 2020).
Screen size: about 69,000 compounds; about 8,600 (12%) showed an effect of 50% or more. Shown is part of a subset that was picked to be rich in strong results.

These molecules were tested on Plasmodium berghei (assay: Screen against P. berghei liver stage (PbLuc), transformed with Luciferase, at 10uM). Details: tested at 10 uM.
Format: functional, HepG2
For CCc1ccc(C2COCCN2C(=O)NCc2cccc(C#N)c2)o1 (stereo not drawn), the INHIBITION was -92.8%. With Cc1ncc(C(=O)NCCNc2ncccc2C#N)s1 the INHIBITION was -0.113%. O=C(NCc1ccco1)N1CCCCC1c1nc(C2CC2)no1 (stereo not drawn) gave an INHIBITION of 16%. In the case of NCC1(c2cccc(C(F)(F)F)c2)CCOCC1, the INHIBITION is reported as 8.47%. O=C(CCCNc1ncccn1)Nc1ccc(Cn2cncn2)cc1 gave an INHIBITION of 45.9%. For COCCC(Cc1cccc(Br)c1)C(N)=O (stereo not drawn), the INHIBITION was 25.3%. Molecule CC(=O)NCc1nccnc1C1CCN(C(=O)c2cc[nH]n2)CC1 has an INHIBITION of -19.7%. COCc1nc(C2CC2)nn1-c1cccc(F)c1 was tested, and the INHIBITION was -19.8%. CC(=O)N1CCN(C(C)C)CC(COc2ccccc2)C1 (stereo not drawn) was tested, and the INHIBITION was -6.92%. Cc1ccc(S(=O)(=O)NCC2COCc3c(C)nnn3C2)cc1F (stereo not drawn) was tested, and the INHIBITION was 24.5%. In the case of Cc1nn(C)cc1CN(C)C(=O)c1cccnc1, the INHIBITION is reported as -13.6%. In the case of O=C(NCCO)C1(Cc2ccccc2-c2cccnc2)CCOCC1, the INHIBITION is reported as -43%. In the case of N#CCCn1cnc2c(Br)cccc2c1=O, the INHIBITION is reported as 33.6%. In the case of CN(C)c1ccc2c(c1)CN(C(=O)c1ccnnc1)C2c1cnco1 (stereo not drawn), the INHIBITION is reported as -0.554%. In the case of O=S(=O)(Nc1cnc(N2CCOCC2)nc1)c1ccc(C(F)(F)F)cc1, the INHIBITION is reported as -18%. In the case of CC(C)c1nc(CN2CCN(C(C)c3nc(C4CC4)no3)CC2)no1 (stereo not drawn), the INHIBITION is reported as 13.5%. In the case of NC(=O)NC(=O)C(c1ccccc1)N1CCN(Cc2ccccc2)CC1 (stereo not drawn), the INHIBITION is reported as 24%. In the case of CCc1nc(C)sc1CNC1CCN(Cc2ccccc2)C1 (stereo not drawn), the INHIBITION is reported as 51.1%. In the case of COc1ccc(NC(=O)c2ccco2)c(N2CCN(C(C)=O)CC2)n1, the INHIBITION is reported as 44%. Work on COC(=O)C(CNC(=O)Nc1cn[nH]c1)Cc1cccc(C)c1 (stereo not drawn) yielded an INHIBITION of 11.9%. CN1CCN(C[C@@H]2OC[C@H]3CN(CCc4ccccc4)CC[C@H]32)CC1 was tested, and the INHIBITION was -40%. Cc1noc(C2CCN(C(=O)CCCNc3ncccn3)CC2)n1 showed an INHIBITION of 18.4%. With COC(=O)c1cc2c(OC)c(C)c(OC)cc2[nH]1 the INHIBITION was -1.45%. COc1c(CNC2CCc3ccccc32)c(C)nn1C (stereo not drawn) was tested, and the INHIBITION was -63.3%. Work on Cc1c(C(C)NC(=O)Nc2ccccc2F)cnn1C (stereo not drawn) yielded an INHIBITION of 61.9%. For Cc1cc(C(=O)NCCc2cn3nc(C)sc3n2)c(C)o1, the INHIBITION was -98.6%. Cc1ccc(C(N)c2cccc(S(C)(=O)=O)c2)c(C)c1 (stereo not drawn) gave an INHIBITION of -24.2%. For CC(C)Cc1noc(CN(C)C(=O)CCNC(=O)c2ccccc2F)n1, the INHIBITION was 51.5%. Work on Cn1cc(CCNCC2CNc3ccnn3C2)cn1 (stereo not drawn) yielded an INHIBITION of 71.4%. With O=C(c1ccccn1)C1CCCN(c2nccc(CCC(F)(F)F)n2)C1 (stereo not drawn) the INHIBITION was 35.1%. Molecule Cc1noc(CCCC(=O)N2CCCCC2CNS(C)(=O)=O)n1 (stereo not drawn) has an INHIBITION of 49.7%. O=C(Nc1ccccn1)N(CCO)Cc1ccccc1Br showed an INHIBITION of 10.2%. In the case of CC(=O)N1CCN(c2nc(C(F)(F)F)nc3sc(C)c(C)c23)CC1, the INHIBITION is reported as 34.4%. CCOC(=O)Cn1cccc(S(=O)(=O)N2CCCC2)c1=O was tested, and the INHIBITION was -2.92%. Cc1ncsc1C(=O)NCc1ccnc(N2CCN(C)CC2)c1 gave an INHIBITION of 12.85%. O=C(c1cccs1)N1CCc2nnc(COc3cncnc3)n2CC1 gave an INHIBITION of 28.2%. Work on CN(Cc1ccncn1)C(=O)CCC(=O)NC1CCCC1 yielded an INHIBITION of 39.4%. Work on COCCN1CCC(CN(Cc2ccncc2)C2CCCCC2)CC1 yielded an INHIBITION of -32.1%. Work on O=C(NCCS(=O)(=O)N1CCN(c2ncccn2)CC1)c1ccccc1 yielded an INHIBITION of -101%. Cc1nn(C)c(C)c1-c1cc(-c2cc(CC(=O)O)cs2)nc(N)c1C#N was tested, and the INHIBITION was 45.8%. Molecule Fc1cnc(N2CCCC3(CN(Cc4cccs4)CCO3)C2)nc1 (stereo not drawn) has an INHIBITION of 32.5%. CCn1nc2c(cc1=O)CN(c1ncnc3sccc13)CC2 was tested, and the INHIBITION was 79.9%. COc1ccc(CNc2cccnc2-n2cccn2)c(OC)c1OC showed an INHIBITION of 41.5%. Molecule CC(C)Cc1cc(C(=O)N2CCC[C@H]2C(=O)N2CCOCC2)on1 has an INHIBITION of 68%. For OCc1csc(N2CCCC(COc3cccc(F)c3)C2)n1 (stereo not drawn), the INHIBITION was 39.9%. With CCOCc1cnc2n1CCN(Cc1nc(C)cs1)C2C (stereo not drawn) the INHIBITION was 41%. Molecule CCN(CC)CCCC(C)NC(=O)c1cccnc1-n1cccn1 (stereo not drawn) has an INHIBITION of -7.13%. Molecule COc1c(C)cnc(CSc2nnc(N)s2)c1C has an INHIBITION of 28.6%. CN(C)C(=O)C1CCc2nnc(C(C)(C)C)n21 (stereo not drawn) was tested, and the INHIBITION was -7.25%. O=S(=O)(CCO)CCc1ccccc1Cl gave an INHIBITION of 25.2%. COC(=O)[C@@H]1CCCN1C(=O)c1cn(C/C=C/c2ccccc2)nn1 gave an INHIBITION of 52.6%. In the case of Cc1nc2ccccc2n1CCNCc1cccc(C#N)c1, the INHIBITION is reported as 17.5%. Molecule CCC(=O)NCCNC(=O)c1nn(C)c(C)c1Cl has an INHIBITION of -23%. O=C(C1CCCc2[nH]ncc21)N1CCCC2(C1)OCCO2 (stereo not drawn) was tested, and the INHIBITION was 50.8%. OC(CN1CCC(c2ccn[nH]2)CC1)c1cc(F)ccc1F (stereo not drawn) was tested, and the INHIBITION was -4.94%. Molecule O=C(CCc1ccccc1F)NS(=O)(=O)c1ccc2c(c1)OCCCO2 has an INHIBITION of 16%. COCCCNS(=O)(=O)c1cccc(CSC)c1 was tested, and the INHIBITION was -15.7%. Work on O=C(c1cccc2cccnc12)N1CCCC(n2ccnc2)C1 (stereo not drawn) yielded an INHIBITION of 17.02%. COc1cccc2ccn(CCC(=O)N3CCCC(C(=O)O)C3)c12 (stereo not drawn) was tested, and the INHIBITION was -19.7%. For COc1ccc(-n2cc3nc(N)[nH]cc-3c2=O)cc1Cl, the INHIBITION was 43.3%. For CCOc1ccccc1-n1c(C2CC2)n[nH]c1=O, the INHIBITION was -8.25%. COCC(=O)N1CCCN(Cc2c(C)nc3ccc(Cl)cn23)CC1 was tested, and the INHIBITION was 73.6%. Molecule COCc1cc(NCCCSc2nnc(C)s2)ncn1 has an INHIBITION of 58.8%. O=C(CN(C1=NCCCC1)c1ccccc1)c1ccccc1 showed an INHIBITION of -13.4%. Work on Cc1nnn2c1COC(CNCc1ccncc1)C2 (stereo not drawn) yielded an INHIBITION of 39.3%. In the case of Cc1cc2nc(SCC(=O)N3CCCC3)n(Cc3ccco3)c(O)c-2n1, the INHIBITION is reported as 34.2%. For O=C(CCc1ccccc1)NCC1CCN(Cc2cccs2)CC1, the INHIBITION was 51.9%. c1ccc(COC[C@H]2CCC[C@@]23CNCCO3)nc1 gave an INHIBITION of 62.9%. Work on CN(Cc1cnccn1)C(=O)[C@@]12CNC[C@@H]1CN(Cc1ccccc1)C2 yielded an INHIBITION of -22.3%. Molecule O=C1NC2(CCN(Cc3cccs3)CC2)CC1c1ccncc1 (stereo not drawn) has an INHIBITION of 59.1%. In the case of COCc1nc(C(=O)N2CCCC(n3ccnc3C)C2)cs1 (stereo not drawn), the INHIBITION is reported as -23.9%. Cc1nc(C)c(CC(=O)Nc2nnc(C3CC3)s2)c(=O)[nH]1 gave an INHIBITION of -0.18%. In the case of CCN(CC)c1ccc(NS(=O)(=O)c2cncc(F)c2)cn1, the INHIBITION is reported as 46.8%. CS(=O)(=O)c1ccc(NCCC2CCCO2)c(S(C)(=O)=O)c1 (stereo not drawn) was tested, and the INHIBITION was 15.2%. Cn1ccnc1C(=O)N[C@@H]1CN(CC2CCOCC2)[C@@H]2CCCO[C@@H]21 showed an INHIBITION of 63.8%. With Cc1nn2cc(CCNC(=O)c3cc(C(C)C)nn3C)nc2s1 the INHIBITION was 82.7%. For Cc1ncc(CN2CC[C@@](C)(O)[C@H](Oc3cccc(F)c3)C2)cn1, the INHIBITION was 56%. CC(C)(C)c1nc(CNC2CCN(S(C)(=O)=O)CC2)cs1 was tested, and the INHIBITION was 20.6%. CCSCCNC(=O)Nc1cc(C(=O)N2CCOCC2)ccc1Cl showed an INHIBITION of 36.9%. Molecule N#Cc1ccc(C(=O)N2CC[C@H]3[C@H]2CCN3CC2CCOCC2)cc1 has an INHIBITION of -13.4%. O=C(O)c1ccccc1CN1CCC2(Cc3ccccc3CNC2=O)C1 (stereo not drawn) was tested, and the INHIBITION was 40%. With Fc1ccccc1OCCN1CCCCC1Cn1cncn1 (stereo not drawn) the INHIBITION was -29.1%. Cc1nc(CN2CCC3(CCN(Cc4nccn4C)CC3)C2=O)cs1 was tested, and the INHIBITION was -11.2%. Cc1ccc(N2CCO[C@H]3[C@H](OCC(=O)N4CCCC4)CC[C@@H]32)cc1 gave an INHIBITION of -2.03%. O=C(NC1CCCC1)c1cc(C2CCCNC2)n[nH]1 (stereo not drawn) showed an INHIBITION of 9.98%. Cn1cccc1C(=O)N1CCC2(CCCN(CC3CC3)C2=O)C1 (stereo not drawn) was tested, and the INHIBITION was 9.63%. In the case of c1ccc(C2CCN(c3cncc(-n4cccn4)n3)CC2)cc1, the INHIBITION is reported as 85.1%. Cc1ccccc1C1(CNCc2cnc(N3CCOCC3)nc2)CC1 showed an INHIBITION of -5.22%. In the case of CCCc1ccc2oc(C(=O)N3CCN(CCC(N)=O)CC3)c(C)c2c1, the INHIBITION is reported as 18.5%. O=C(CO[C@@H]1CC[C@H]2[C@H]1OCCN2c1ncccn1)N1CCCC1 was tested, and the INHIBITION was 24.6%. Cc1nc(N2CCN(C(=O)c3cccnc3)CC2)cc(-n2cccc2)n1 was tested, and the INHIBITION was 32.4%. Cn1cccc1C(=O)N1CC[C@H]2[C@H]1CCN2CC1CC1 gave an INHIBITION of 55.6%. O=C(c1cc(-n2cnnn2)ccc1Cl)N1CCOCC1 gave an INHIBITION of 30.8%. With CC(=O)c1ccc(CNC(=O)c2cc(C)nn2C)nc1C the INHIBITION was -34%. With CC(Cn1ccnc1)NC(=O)NCCc1cccs1 (stereo not drawn) the INHIBITION was -17.08%. With CN(C)C(=O)c1nc2c(n1C)CCN(Cc1ccccc1)C2 the INHIBITION was -31.4%. Work on N#Cc1cccc(N2CC3(CCN(C(=O)NC4CC4)C3)CC2=O)c1 (stereo not drawn) yielded an INHIBITION of 33.4%. Work on COc1cccc(F)c1C(C)NC(=O)NCc1cnc(C)s1 (stereo not drawn) yielded an INHIBITION of -8.66%. COC1CCN(c2ccc(NC(=O)C3CC3)cc2C(F)(F)F)CC1 showed an INHIBITION of 95.8%. With CCNc1ncc(C(=O)N2CCc3c(nc(C)nc3N(C)C)C2)cn1 the INHIBITION was 36.7%. c1ccc2sc(N3CCCC(Cn4cncn4)C3)nc2c1 (stereo not drawn) gave an INHIBITION of 54.5%. Work on Cc1ccc(N2CC[C@H]3O[C@@H](C(=O)NCc4ccco4)CC[C@H]32)nn1 yielded an INHIBITION of 21.6%. COCCOc1ccc(CNC2CCc3ncnn3C2)cc1OC (stereo not drawn) was tested, and the INHIBITION was 49.5%. Cc1c(C(=O)NC2CCCC2)nnn1-c1ccccc1 gave an INHIBITION of -133%. COCc1nc(CNc2cccc(-c3nc(C)c(C)o3)c2)cs1 was tested, and the INHIBITION was 65.3%. Molecule Cc1noc(C)c1-c1ccnc(C2CCNCC2)c1 has an INHIBITION of 67.7%. For CCOc1ccc2cc(C(=O)NCCNc3ccc(C)nn3)[nH]c2c1, the INHIBITION was -21.9%. c1csc(CN2CCO[C@H]3[C@H](OCC4CCCC4)CC[C@@H]32)n1 gave an INHIBITION of 41.2%.
